# In PMC12864922, “TDP-43 directly inhibits mRNA accumulation in neurites through modulation of mRNA stability”:
# The full ranking holds about 9,900 sequences; the median of “r (bound/input frequency ratio)” is about 0.7, and the highest 2% start at about 6.5. For the sample, the highest values were picked, then their nearest neighbours and some sequences at random.
# B1: ENSMUSG00000061578.1192|Ksr2 (ssRNA)
# RNA: GGGAGUUCUACAGUCCGACGAUCGCUUCGAUAUCCGCAUGCUAUGUCUGCUUUUGUUUCUCCACCAUGCCCCCUGCCACCUCUUCUGACAGUGCUCAGAUUUAUCAGCCACCUGACCCACAGACCCAUAUGGACACACUAGAAAGCCCAUCCUAGGUCUUUCCAUGGUCUCUCACACCCCUGUCCCCGUCCCCUCCACCCCCCGGCAGCAUGCUUCACUCUAUGAAUGAGCCGCUGGGAUAUUGACAUGGAGAUGUGUUGAUGGAAAAAGCCUCCACACCCAACAUAACUCUCCAGAGAGAUACUCUUGCGGUCGCACUAGUGUGGAAUUCUCGGGUGUCAAGG
# B2: ENSMUSG00000031028.410|Tub|118:122;252:256 (ssRNA)
# RNA: GGGAGUUCUACAGUCCGACGAUCGCUUCGAUAUCCGCAUGCUAAGAUCCCUUACCCCUCAUCCCCUCUUCUUUUUGGUCCUUGGCUGGGUAGCAAAUUGGUGAGAAGAGCAGCCUAGUCUGUAAGAGUGCAGGGCAGCUGGAACCUUAGGCAGCUCCUCUCAUACCUACCGGCUCCACACCCUAACACUCUCCACCCUCUGCUCCAAACCAGUUCUUCUGCAGAGUGGUGAUGUUAGCUUCCCCAGCUCCUCUCCAAGUCUAGCUUUUUCUGUCCUUCUGGCUCCAAGGUGCUCACACACUGUCUCUUGCGGUCGCACUAGUGUGGAAUUCUCGGGUGUCAAGG
# B3: ENSMUSG00000022095.49|Fam160b2 (ssRNA)
# RNA: GGGAGUUCUACAGUCCGACGAUCGCUUCGAUAUCCGCAUGCUACCUUUUAGAGGAGCUAGAGGAUGGCCAGUGAGCGCCUAGAUGCUGCCCUGCAUGUGUUGCGUGACUAUCUCUGCUAUAUUGUGACCAGGGCCACAACAUGAGACAACUCCAGGGGCCAGGGAGAUGAACUGCUGUCUUUGAGGCUGGCUAAAAAAACAAUCCAGUCCAGAGAGAUGGGGAGGGGGGGAGCAAGAACCCUGUCUGUUACAUUAGGUAUCAUGGAAGCUGCUAAGACUCGGCAGGUUUCUCCGAGGCUUCACCUCUUGCGGUCGCACUAGUGUGGAAUUCUCGGGUGUCAAGG
# B4: ENSMUSG00000029636.83|Wasf3|141:145 (ssRNA)
# RNA: GGGAGUUCUACAGUCCGACGAUCGCUUCGAUAUCCGCAUGCUAACCAGUGGGUGAUACGUUUUCCUGUUUCUUCCCUUUGCAAAUUGAAUUCCAGGUAGAUAUGGUUGUAGAGGGGAAAGUUUAACAAAUCAGAAUGAAAUGUUUGUCUGUUUGCACACUGGGCCUGGUGGCCUCCAAGGAAAACACAACGAUCGUUUGCUUUCUCUAUCUUGGCGCUUGCAACCGAGAGCGGCCAUUUUUAUGAGGGGAGCCCUGUGGGUACUCAUGUGGAAAGUGCCCACUGACUUUGGCAGAUGGAGUUCCUCUUGCGGUCGCACUAGUGUGGAAUUCUCGGGUGUCAAGG
# B5: ENSMUSG00000004113.216|Cacna1b (ssRNA)
# RNA: GGGAGUUCUACAGUCCGACGAUCGCUUCGAUAUCCGCAUGCUAGUCUUAGGGACAUUGACAGUGUCCAUCAGCAUGUCAGAGAAGCAGCUGUAGUGCCCGUGUUUCUCCCUGAGUCAUGGGUUCUGAAGAAGCCAGAGCGGCACAAUGCGUGCUUGCAUGAGGCACUUUCAGCCUUUUUAAAUCUGACUCUCAGGGAUGGGAUGCCUGCCAAGUAGGGUGUAAUCUCUGUUGUGUUUUUAAAACAACAACAACAAAAUAAAACAAAAAAAAAAAACCUAGUAUUCACUGGAUGCUGAAGAGUGCUCUUGCGGUCGCACUAGUGUGGAAUUCUCGGGUGUCAAGG
# B6: ENSMUSG00000035279.61|Ssc5d|92:97;148:152;163:167 (ssRNA)
# RNA: GGGAGUUCUACAGUCCGACGAUCGCUUCGAUAUCCGCAUGCUAUAAAGAGGCUAGCAGAGGUGGCCUGGCCCCCCAGCACUCCUGUGCCCAUGACCACCACCACAGAGGAGGAGGAGAGGCCUCUGAGGGGAGAACACACACCCACUCUGAAAUUCACGGUGCUUAAGAUACUCUUAAACAAAAGCCAACCAUACUACAAUCGAACACACGGUGUUGUUACUGGGGAGCAGGGGCUCUGGAGGGACAGAAUUACAAUGCUGAUCCUAACUUGUCAAUGCCAUCUGUGAUGGCGUUGGAGAUCACUCUUGCGGUCGCACUAGUGUGGAAUUCUCGGGUGUCAAGG
# B7: ENSMUSG00000031028.6|Tub (ssRNA)
# RNA: GGGAGUUCUACAGUCCGACGAUCGCUUCGAUAUCCGCAUGCUAUAGCAGAAGAUGUGUUCACCAUGGAUUACAACUACCCACUGUGUGCACUGCAGGCCUUUGCCAUUGCUCUGUCCAGCUUUGACAGCAAGCUGGCCUGCGAGUAGAGGCCCCCCACUGCCUUUAGGUGGCCCAGUCCGGAGUGGAGCUUGCCUGCCUGCCAAGACAGCCCUGCCUACCCUCUGUUCAUAGGCCCUCUAUGGGCUUUCUGGCCUUACCAACCAGAGACUGGCUGCUCUGCCUCUGCUGCUGAAGCAGGGGGGCUCUUGCGGUCGCACUAGUGUGGAAUUCUCGGGUGUCAAGG
# B8: ENSMUSG00000058297.454|Spock2 (ssRNA)
# RNA: GGGAGUUCUACAGUCCGACGAUCGCUUCGAUAUCCGCAUGCUAUCAGGAGCAAGGUCACACAGGUCAGAUUAUUGUCGGUCCUGCGGGCCUCAUCCUUGAAUAAGCUGCCUGCCCAGUUCCUCCAUCCGUGUUCCUGCCUGCUCCCGUUCCCUUGUUGCGGGCAGGAGAGGUAGGGCUGUGUUGGAAAGAGUUCAACCAAAUUACGGCAGCACCACAUCUUGCCGAGCCCUGGAGCUGCCCUACUAAGAGCCUCCUUAGCCCUGGGUGCUGGGAAGGAUGGUGUACGUUGGGGAAGUUUGAGGCUCUUGCGGUCGCACUAGUGUGGAAUUCUCGGGUGUCAAGG
# Molecular target: TDP-43 (Homo sapiens, UniProt Q13148 1-414)
# Test: RNA Bind-n-Seq with designed 260-mer pool; 25 mM Tris-HCl, 150 mM KCl, 3 mM MgCl2, BSA (printed 500 mg/mL), 20 units/mL SUPERase IN; pH not stated; 500 nM RNA pool, 1 h, 4 C; TDP-43 5, 50, 500 nM; high values mean tight binding
# Conditions: protein: recombinant; tags: SBP (GST cleaved off with PreScission; pGEX-GST-SBP)
# In short: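 Streptavidin beads captured recombinant SBP-tagged TDP-43 at 5, 50 or 500 nM, and the beads were incubated for 1 h at 4 °C with 500 nM of an in vitro-transcribed pool of 260-nt 3′ UTR oligos in 25 mM Tris-HCl, 150 mM KCl, 3 mM MgCl2, BSA and SUPERase IN. After washing, bound RNA was eluted with biotin, reverse transcribed, PCR-amplified and sequenced. Binding is reported as R, the mapped-read-normalized abundance of each oligo in the bound sample divided by its abundance in the input. Two independent protein batches served as duplicates.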
# Chain of TDP-43 (Q13148 whole entry): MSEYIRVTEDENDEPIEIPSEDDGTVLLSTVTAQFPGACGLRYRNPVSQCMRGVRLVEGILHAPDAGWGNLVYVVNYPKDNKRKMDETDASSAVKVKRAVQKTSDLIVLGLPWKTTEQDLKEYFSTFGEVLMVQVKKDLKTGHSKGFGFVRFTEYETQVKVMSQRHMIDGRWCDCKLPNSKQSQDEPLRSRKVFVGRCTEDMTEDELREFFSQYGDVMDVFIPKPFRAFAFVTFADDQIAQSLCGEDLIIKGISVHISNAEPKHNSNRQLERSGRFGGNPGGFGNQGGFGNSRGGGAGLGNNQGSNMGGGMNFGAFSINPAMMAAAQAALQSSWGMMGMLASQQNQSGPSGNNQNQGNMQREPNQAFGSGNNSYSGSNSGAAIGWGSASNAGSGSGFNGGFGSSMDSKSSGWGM
row,Binder,binding signal
1,B1,1.3 R (bound/input frequency ratio)
2,B2,2.59 R (bound/input frequency ratio)
3,B3,1.16 R (bound/input frequency ratio)
4,B4,1.97 R (bound/input frequency ratio)
5,B5,1.66 R (bound/input frequency ratio)
6,B6,0.434 R (bound/input frequency ratio)
7,B7,0.331 R (bound/input frequency ratio)
8,B8,0.419 R (bound/input frequency ratio)
